What all share (assay): NCI-60 one-dose screen, 48 h (100 = growth as untreated, 0 = no growth, -100 = all killed)
Holding throughout (conditions): 10 µM unless noted

Assay [1] relates to SR leukemia.
Assay [2] concerns RPMI-8226 leukemia.
Assay [3] deals with OVCAR-8 ovarian.
Assay [4] has as its system OVCAR-5 ovarian.
Assay [5] deals with OVCAR-4 ovarian.
In assay [6] the test system is SK-OV-3 ovarian.
Assay [7] has as its system IGROV1 ovarian.
Assay [8] has as its system HS 578T breast.
Assay [9] concerns NCI/ADR-RES ovarian.
Assay [10] deals with T-47D breast.
The test system of assay [11] is BT-549 breast.
Assay [12] relates to MDA-MB-435 melanoma.
Assay [13] has as its system SW-620 colon.
Assay [14] concerns HCT-116 colon.
Assay [15] concerns HCC-2998 colon.
Assay [16] has as its system MCF7 breast.
For assay [17], the system named is KM12 colon.
Assay [18] concerns OVCAR-3 ovarian.

SMILES strings stand for the structures. The panel holds about 83,000 compounds, 20% with a hit somewhere; the sample as a whole holds those more often.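 The endpoint reported here, percent growth, reads 100 for growth as untreated, 0 for no net growth and -100 for all cells dead.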 Values without a mark were called inactive. Active and inactive are the calls of the source. How the source made its calls: active means growth percent below 10; inactive means the rest.

From PubChem BioAssay (NCI) come the findings set out here.

For the compound `Clc1ccc(-c2csc(N/N=C/c3nc4ccccc4n3C3CC3)n2)cc1`, the growth in assay [1] was 96.6%; in assay [2], 100%; in assay [3] it was 99%; in assay [4] it was 99.7%; in assay [5], 101%; in assay [6] it was 108%. The growth in [7] is 111%; in assay [8] it was 106%; in assay [9], 102%; in assay [10] it was 111%; in assay [11], 103%; in assay [12], 98.9%. In addition, the growth in assay [13] is 107%; in [14], 96.3%; in assay [15], 105%.

In the case of `CCn1c2ccc(/C=N/NS(=O)(=O)CCN(C)C)cc2c2cc(/C=N/NS(=O)(=O)CCN(C)C)ccc21`, the growth in assay [1] is 83.8%; in assay [2] it was 99.8%; in assay [3], 104%; in assay [4], 100%; in [5] it was 99.8%; in assay [6] it was 104%. The growth in assay [7] was 77.7%; in assay [8], 91.1%; in assay [9], 98.1%; in [10] it was 102%; in [11] it was 99.1%; in assay [12], 96.9%. Besides, the growth is 90.8% in [13], 89.4% in [16], 99.4% in assay [14] and 106% in assay [17].

As for `O=C1Nc2cc(OC(F)(F)F)ccc2Oc2ccc(-c3ccnc(N4CC[C@H](O)C4)c3)cc21`, the growth was -6.83% (active) in assay [1]; 17% in assay [2]; -14.4% (active) in assay [3]; 25.5% in assay [4]; 48.5% in [5]; 27.1% in assay [6]. Moreover, the growth was 16.8% in assay [7]; 24.5% in [8]; 9.76% (active) in [9]; 62.3% in [10]; -18.7% (active) in [11]; -57.3% (active) in assay [12]. Also, the growth is -19.3% (active) in assay [13], 0.967% (active) in [16], -40.5% (active) in [14] and -12.9% (active) in assay [17].

As to `CCCCSc1nnc(-c2ccc(-c3ccc(Cl)cc3)nc2C)o1`, the growth in assay [1] is 95.5%; in assay [2] it was 103%; in assay [3], 109%; in assay [4], 101%; in assay [5] it was 102%; in assay [6], 111%. Moreover, the growth in [7] was 99.1%; in assay [8] it was 105%; in assay [9], 99.8%; in assay [10], 92.8%; in [12], 102%; in assay [13], 101%. Besides, the growth is 85.8% in [16], 98% in assay [14], 100% in assay [15] and 103% in [17].

Take `Cc1ccc(NC(=O)c2cc(/C=C/C(=O)NO)cc(C(F)(F)F)c2)cc1Nc1nccc(-c2cccnc2)n1`: the growth in [1] was 4.9% (active); in assay [2], -13% (active); in [3], -12.2% (active); in [4] it was 17.4%; in assay [5] it was 23%; in assay [6], -38.3% (active). For the same compound, the growth in [7] is 2.46% (active); in assay [8], -14.5% (active); in assay [10], -5.93% (active); in assay [11], -15.3% (active); in assay [12] it was -2.82% (active); in [13], -38.8% (active). Further, the growth in assay [16] was -17.5% (active); in assay [14] it was -12.9% (active); in assay [15], -0.0369% (active); in assay [17], 16.4%.

Turning to `Cc1nc(-c2cc3ccccc3c(N3CCN(C)CC3)n2)cs1`, the growth in assay [1] was 102%; in assay [2], 99.2%; in assay [3], 98.8%; in assay [4], 104%; in assay [5], 102%; in assay [6], 97.1%. In addition, the growth is 97.3% in assay [7]; 85.5% in assay [8]; 94.3% in assay [9]; 84.3% in [10]; 97.5% in assay [11]; 99.9% in [12]. In addition, the growth in [13] is 98.6%; in assay [14], 93%; in assay [15], 95.3%; in assay [17], 103%.

Take `C=CCn1c(SCC(=O)Nc2cccc(C(=O)/C=C/c3ccccc3Cl)c2)nc2ccccc2c1=O`: the growth in assay [1] is 14%; in assay [2], 1.65% (active); in assay [3], 92%; in assay [4], 95.1%; in assay [5] it was 87.7%; in assay [6], 119%. In addition, the growth was 92% in [7]; 89.6% in [8]; 90.4% in assay [9]; 74.5% in [10]; 99.7% in [11]; 89.1% in assay [12]. The growth is 67.2% in [13], -86.9% (active) in [14], 100% in [15] and 80.2% in assay [17].

As for `COc1ccc(Cn2cc3c(c2-c2ccccc2)CCCc2cnoc2-3)cc1`, the growth is 21.1% in [1]; 59.8% in [2]; 78.8% in [3]; 80.7% in [4]; 90.2% in assay [5]; 83.7% in assay [6]. Moreover, the growth in assay [18] was 22%; in [8], 64.9%; in [9] it was 29.8%; in assay [10], 56.4%; in assay [11] it was 77.3%; in assay [12] it was -11.2% (active). Besides, the growth in assay [13] is 28.2%; in [14], 28.8%; in [15], 87.9%; in assay [17] it was 32%.

`N#C/C(=C\c1ccc(Cl)cc1Cl)C(N)=O`: the growth is 80.5% in assay [1]; 111% in assay [2]; 106% in assay [3]; 99.7% in [4]; 107% in [5]; 107% in [6]. The growth in assay [18] was 109%; in assay [8], 99%; in assay [10], 93.7%; in assay [11], 102%; in assay [12] it was 98.5%; in assay [13] it was 88.3%. Besides, the growth is 76.2% in [16], 74% in [14], 103% in assay [15] and 103% in assay [17].
